Results as given in the supplement of paper PMC6555819.

Tests used:
Test in all cases: PBM binding z-score (relative to random genomic background probes); higher = stronger binding; sequences stand for … in GC…GCGATTGACAGCGTAGAATGAAGG
[1] = system: FXR:RXRa (NR concentration 270 nM, RXRa partner concentration 90 nM)
Outline: (§1)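 Ligand-free nuclear receptor dimers were bound for 1 h to custom Agilent 4×180K protein-binding microarrays. Detection used antibodies against each partner (one per run). Binding z-scores rest on regression-normalized fluorescence, with random background probes as the reference.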

[2] = system: LXRa:RXRa (NR concentration 270 nM, RXRa partner concentration 90 nM)
Outline: as §1

[3] = system: LXRa homodimer (NR concentration 270 nM)
Outline: as §1

[4] = system: LXRb:RXRa (NR concentration 270 nM, RXRa partner concentration 90 nM)
Outline: as §1

[5] = system: LXRb homodimer (NR concentration 270 nM)
Outline: as §1

[6] = system: PPARa:RXRa (NR concentration 270 nM, RXRa partner concentration 90 nM)
Outline: as §1

[7] = system: PPARg:RXRa (NR concentration 180 nM, RXRa partner concentration 90 nM)
Outline: as §1

[8] = system: PPARg:RXRa 270nM:90nM, anti-RXR (NR concentration 270 nM, RXRa partner concentration 90 nM)
Outline: as §1

[9] = system: PPARg:RXRa 30nM:10nM, anti-RXR (NR concentration 30 nM, RXRa partner concentration 10 nM)
Outline: as §1

[10] = system: PPARg:RXRa 90nM:30nM, anti-RXR (NR concentration 90 nM, RXRa partner concentration 30 nM)
Outline: as §1

[11] = system: PPARg:RXRa DBDmut IVT, anti-RXR (DBD mutation: RXRa K156A/R161A, NR concentration 270 nM, RXRa partner concentration 90 nM)
Outline: as §1

[12] = system: PPARg:RXRa IVT, anti-PPARg (NR concentration 270 nM, RXRa partner concentration 90 nM)
Outline: as §1

[13] = system: PPARg DBDmut:RXRa IVT, anti-PPARg (DBD mutation: PPARg1 K132A/R137A, NR concentration 270 nM, RXRa partner concentration 90 nM)
Outline: as §1

[14] = system: PPARg DBDmut IVT, anti-PPARg (DBD mutation: PPARg1 K132A/R137A, NR concentration 270 nM)
Outline: as §1

[15] = system: PPARg homodimer (NR concentration 180 nM)
Outline: as §1

[16] = system: PXR:RXRa (NR concentration 270 nM, RXRa partner concentration 90 nM)
Outline: as §1

[17] = system: PXR homodimer (NR concentration 270 nM)
Outline: as §1

[18] = system: RARa:RXR (NR concentration 270 nM, RXRa partner concentration 90 nM)
Outline: as §1

[19] = system: RARa homodimer (NR concentration 270 nM)
Outline: as §1

[20] = system: RARb:RXRa (NR concentration 270 nM, RXRa partner concentration 90 nM)
Outline: as §1

| Sequence | PBM binding z-score [1] | PBM binding z-score [2] | PBM binding z-score [3] | PBM binding z-score [4] | PBM binding z-score [5] | PBM binding z-score [6] | PBM binding z-score [7] | PBM binding z-score [8] | PBM binding z-score [9] | PBM binding z-score [10] | PBM binding z-score [11] | PBM binding z-score [12] | PBM binding z-score [13] | PBM binding z-score [14] | PBM binding z-score [15] | PBM binding z-score [16] | PBM binding z-score [17] | PBM binding z-score [18] | PBM binding z-score [19] | PBM binding z-score [20] |
| --- | --- | --- | --- | --- | --- | --- | --- | --- | --- | --- | --- | --- | --- | --- | --- | --- | --- | --- | --- | --- |
| ACAGACAGGTGGGTGAAGGTAACTCAGCTGGACG | 0.0751 | -0.222 | -0.335 | -0.235 | -0.295 | 0.238 | 0.861 | 0.585 | -0.13 | 0.177 | 0.962 | 1.16 | 0.32 | -0.724 | 0.276 | -0.217 | 0.171 | 0.0103 | -0.0597 | 0.155 |
| CCAGACAGGTGAGAAGGTAACTCAACCTCGATTA | -0.191 | 0.167 | 0.188 | 0.347 | -0.388 | 0.894 | 0.669 | 0.515 | 0.064 | 0.437 | 1.22 | 0.742 | 0.229 | -0.571 | 1.06 | 0.207 | 0.428 | 0.706 | 0.916 | 0.619 |
| TAGCCTAGGTCATTCAGGGGCCAGTACAGAAAGC | 4.86 | 4.11 | 0.86 | 3.16 | 0.986 | 3.6 | 2.29 | 2.39 | 0.132 | 1.25 | 1.84 | 2.77 | -0.186 | 0.258 | 1.6 | 2.52 | -0.228 | 3.86 | -0.153 | 3.9 |
| TCATATAGGTAAATGCTAGCTGAAAGTCCGATCT | 0.654 | 0.665 | -0.000947 | 0.713 | -0.112 | 1.04 | 0.413 | 1.96 | 3.71 | 2.81 | 3.73 | 1.89 | 0.625 | 1.15 | 0.314 | 0.592 | 0.27 | 0.762 | 0.642 | 0.242 |
| GCGACTGGGGCAAGGCAGGTTACCATAAGGTTGG | -0.183 | 0.247 | -0.418 | -0.0825 | -0.867 | 0.979 | 0.978 | 0.49 | -0.677 | 0.000745 | 3.58 | 3.12 | 0.704 | -0.934 | 0.688 | 0.207 | -0.567 | 0.854 | -0.915 | 0.95 |
| AGAATGAGGTTAAGATCACGGAAACAGAATACAT | 2.44 | 1.8 | 0.0665 | 1.91 | 0.115 | 3.74 | 2.6 | 2.66 | 1.17 | 2.11 | 3.1 | 2.73 | 1.28 | 0.711 | 1.19 | 1.28 | 0.346 | 2.31 | 0.826 | 2.24 |
| GGCACGAGGGCAAGTTGATAGCAGAGTTTGATGG | 0.802 | 0.399 | -0.191 | 0.444 | -0.697 | 1.23 | 0.838 | 0.927 | -0.291 | 0.52 | 2.14 | 1.32 | -0.405 | -1.03 | 0.282 | 1.01 | 0.171 | 0.665 | -0.327 | 2.59 |
| CACACTAGGTCACCGGAAGGTCAAAGTCCGCATG | 6.4 | 6.18 | 6.43 | 5.72 | 2.16 | 6.24 | 8.71 | 7.07 | 4.59 | 6.32 | 7.26 | 8.19 | 3.49 | 0.952 | 7.05 | 6.16 | 2.43 | 7.66 | 2.69 | 5.52 |
| CCTAATGGGCCATCAGGTCATTGATATCAACGTT | 1.58 | 1.34 | 1.1 | 1.48 | 0.197 | 2.33 | 1.5 | 2.54 | 0.609 | 1.98 | 3.13 | 3.41 | -0.226 | 0.112 | 1.81 | 1.84 | 0.78 | 2.18 | 0.44 | 2.15 |
| AATACAGGGCCATCGTAGGCCAGAGTACGCACAG | 0.0639 | 0.221 | -0.132 | -0.283 | -0.499 | 0.0726 | 0.954 | -0.0465 | -0.14 | -0.0369 | 0.0782 | 0.608 | 0.846 | -0.0733 | -0.388 | -0.255 | -0.169 | -0.00731 | 0.00973 | 0.931 |
| ATATGTAGGTTACATACGGGTCATTCAGGCTATG | 2.41 | 4.56 | 1.98 | 2.83 | 0.718 | 4.43 | 6.06 | 4.92 | 2.62 | 4.19 | 7.45 | 7.06 | 2.47 | 2.75 | 1.74 | 3.1 | 0.979 | 3.65 | 0.636 | 2.33 |
| CGTCAAAGTTCAAGGAAACGTAACAGAAAGCAGC | 5.45 | 5.15 | 1.92 | 2.97 | 0.958 | 4.11 | 3.58 | 4.4 | 1.69 | 3.29 | 0.0711 | 1.12 | 0.307 | 1.1 | 1.84 | 3.45 | 1.73 | 2.73 | 1.33 | 5 |
| CGTCCAAGATCAAGGTCAGTGAAAGAGACTCGAA | 1.53 | 1.53 | 0.459 | 1.7 | -0.296 | 2.7 | 0.906 | 1.19 | 0.0233 | 0.76 | 1.25 | 1.67 | -0.223 | -0.447 | 1.25 | 1.82 | 0.628 | 2.07 | 0.651 | 3.28 |
| CTACAAAGGTGAACAAGGTCGTTGATTACTATTC | 2.91 | 2.94 | 0.453 | 3.1 | -0.0435 | 4.39 | 3.3 | 3.46 | 0.912 | 2.84 | 3.31 | 3.77 | 0.982 | 0.418 | 1.57 | 3.89 | 2.18 | 3.61 | 0.686 | 3.63 |
| TAGCCTAGTTCAGATCGGGCCAGTATACGCTATA | -0.29 | -0.351 | -0.598 | -0.308 | -0.592 | -0.113 | -0.019 | -0.325 | -0.538 | -0.475 | 0.415 | 0.54 | -0.537 | -0.978 | -0.824 | 0.226 | -0.407 | 0.532 | -1.17 | 0.472 |
| CAGCCTAGGTCAGGGCCAGTAGAGGAGGAACGTT | 1.51 | 0.675 | -0.538 | 0.358 | -1.25 | 1.97 | 0.595 | 0.833 | -0.754 | 0.0745 | 1.54 | 1.51 | -1.47 | -0.919 | 1.22 | -0.278 | -0.736 | 0.769 | -0.574 | 3.42 |
| GCCGCTAGGTCAACTGATGGTCAGCTAAAGCTCG | 3.97 | 3.16 | 0.212 | 1.89 | -0.472 | 3.71 | 2.44 | 3.07 | 0.658 | 1.82 | 4.39 | 3.8 | -0.418 | -0.213 | 1.56 | 1.55 | -0.4 | 3.04 | 0.102 | 4.35 |
| TCATATAGGTAAATTCTAGGTGAAAGTCCGATCT | 1.45 | 1 | 0.27 | 0.797 | 0.0785 | 2.29 | 1.84 | 3.22 | 4.21 | 3.75 | 3.83 | 4.08 | 1.26 | 1.32 | 1.09 | 0.778 | 0.524 | 1.22 | 1.61 | 0.593 |
| ATATGTATGTTACATCCGGGTCATTCAGGCTATG | 1.15 | 1.58 | 0.696 | 2.06 | 0.763 | 2.94 | 1.75 | 1.55 | 0.754 | 1.22 | 3.22 | 3.46 | 1.61 | 1.67 | 1.16 | 2.54 | 1.37 | 2.59 | 0.761 | 1.52 |
